VP16 counter: counter-screen for ROR gamma inhibitors: Gal4-VP16 reporter; Drosophila S2 Gal4-VP16 UAS-luciferase, luminescence, 20 h; Potency, µM (top dose mostly 53.6 µM), actives largely listed as inhibitors; 310,000 compounds, 3.5% hits;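 also: Gal4-VP16 expression switched on by copper sulfate through the metallothionein promoter; nearly all actives have a fitted effect of over 50% in size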
HepG2 viability: kills HepG2 cells in TGF-b inhibitor counter-screen | HepG2 CAGA-GFP viability, ATP luminescence, 18 h | Potency, µM (doses to about 46.1 µM), usual class: cytotoxic | 410,000 compounds, 0.76% hits | AID 588856
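CellTiter-Glo luminescence gave cytotoxicity after 18 hours at 37 degrees C. The cells were HepG2 CAGA-GFP in 1% FBS DMEM, stimulated with 500 pg/mL TGF-beta after compound addition. %Activity was normalised to no-cell wells (complete cell-killing) and DMSO (no toxicity), and curves were fitted and classified.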
RORg inh: inhibitors of mouse ROR gamma transcriptional activity. Drosophila S2 Gal4-RORgamma UAS-luciferase reporter, 20 h. Potency, µM (highest dose often 53.6 µM), usual class: inhibitors. 310,000 compounds, 5.4% hits; also: nearly all actives have a fitted effect of over 60% in size
Target sequence (P51450 whole entry, looked up, the tested form may be a part): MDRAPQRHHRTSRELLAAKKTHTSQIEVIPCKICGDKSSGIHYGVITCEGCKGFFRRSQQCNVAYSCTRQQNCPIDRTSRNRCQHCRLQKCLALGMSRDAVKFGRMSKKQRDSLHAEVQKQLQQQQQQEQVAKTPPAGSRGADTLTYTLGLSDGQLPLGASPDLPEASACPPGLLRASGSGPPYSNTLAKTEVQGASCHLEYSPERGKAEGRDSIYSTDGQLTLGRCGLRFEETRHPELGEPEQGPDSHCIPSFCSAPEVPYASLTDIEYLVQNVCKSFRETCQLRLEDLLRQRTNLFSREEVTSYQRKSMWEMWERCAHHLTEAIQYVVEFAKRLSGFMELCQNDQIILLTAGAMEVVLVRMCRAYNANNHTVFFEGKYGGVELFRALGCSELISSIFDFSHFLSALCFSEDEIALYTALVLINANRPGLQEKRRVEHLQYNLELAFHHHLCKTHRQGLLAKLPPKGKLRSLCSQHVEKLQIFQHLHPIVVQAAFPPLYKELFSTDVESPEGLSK
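A Gal4/UAS one-hybrid system in insect cells: metallothionein-promoter Gal4–ROR gamma fusion plus Photinus luciferase reporter. Copper sulfate 700 uM final, 20 hr ambient incubation, luminescent detection after 10 min with reagent.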
TGFb SMAD3 inh: TGF-b pathway inhibition; Potency, µM (titrated, usually from 46.1 µM), usual class: inhibitors; HepG2 CAGA-GFP TGF-b/SMAD3 reporter, GFP fluorescence, 18 h; TGF-beta stimulated, 500 pg/mL final; 410,000 compounds, 1.2% hits; also: nearly all actives have a fitted effect of over 65% in size
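Read-out: total well GFP (ex488/em500-530) summed from mean per-cell fluorescence. Cells: HEPG2 CAGA-GFP, 1% FBS DMEM, 18 h at 37 degrees C with 500 pg/mL final TGF-beta. Unstimulated wells served as the full-inhibition control; stimulated DMSO wells = 0%.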
ATXN2 expr inh: ATXN2 expression inhibition. 360,000 compounds, 0.72% hits. HEK-293 ATXN2-luciferase reporter, luminescence, 24 h. Potency, µM (doses to about 57 µM), usual class: inhibitors; also: nearly all actives have a fitted effect of over 55% in size
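qHTS (up to 57 uM final) was run with 24 h compound exposure of reporter cells at 37 °C. Each well was multiplexed: SteadyGlo luminescence measured ATXN2-luciferase expression after a fluorogenic Gly-Phe-AFC viability readout (25 uM final).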
ATXN viability: cell viability loss in ATXN counter-screen | S2 cells (HEK-293 line with an ATXN2-luciferase reporter) viability, CellTiter-Fluor protease fluorescence, 24 h | Potency, µM (top dose mostly 56.7 µM), hits mostly cytotoxic | 400,000 compounds, 0.49% hits | AID 651635; also: nearly all actives have a fitted effect of over 40% in size
Numbers stand for hits; - = inactive; ? = inconclusive; . = no result given; ! = not active in a repeat; [ ] = dose if it differs, or a comment. An excerpt weighted towards active compounds, which were near 6.3% of everything screened. Calls follow the shape of the dose curve; as a rule, active = well fitted curve in the direction sought with a large enough effect; inconclusive = small, poorly fitted or top-dose-only effect, or another doubt; inactive = no such curve, though single readings can be large; an effect the other way counts as inactive or inconclusive.

SMILES	VP16 counter	HepG2 viability	RORg inh	TGFb SMAD3 inh	ATXN2 expr inh	ATXN viability
Cc1cc(/C=N/n2cnnc2)c(C)n1-c1ccc(OCc2ccc(Cl)cc2)cc1	?	-	2.8µM	?	-	?
CC(C)(C)Nc1oc(-c2ccccc2)nc1-c1ccc(C(F)(F)F)cc1	-	.	-	.	.	.
CCn1c(=O)c2cc(C(=O)Nc3cc(C)c(Cl)cc3OC)sc2c2ccccc21	.	-	.	-	-	-
CCCCOc1ccc(C(C)NC(=O)c2cccc(Nc3nc4ccccc4n4nnnc34)c2)cc1 (stereo not drawn)	.	-	.	?	-	-
CCC1(CC)Cc2ccccc2-c2nc(CN(C)C)[nH]c(=O)c21	7.08µM	-	6.31µM	-	?	-
CNC(=O)[C@@H]1C[C@H]1[C@@H](NC(=O)OCc1ccccc1)c1ccccc1	-	-	13µM!	-	-	-
CCOCCCNC(=O)c1c(NC(=O)c2nc(SCC)ncc2Cl)sc2c1CCCC2	.	-	.	-	.	.
CC(C)(C)c1ccc(OCC(=O)NNC(=S)NC(=O)c2ccco2)c(Br)c1	8.9µM	-	5µM	-	?	?
O=C(Cn1nnc(-c2ccccc2)n1)N/N=C/c1cc([N+](=O)[O-])ccc1O	-	-	-	-	?	?
Cc1cccc(N2CCN(C(=O)CCCn3ncn4c(cc5occc54)c3=O)CC2)c1C	.	-	.	?	-	-
Cc1ccc(OCCn2cnc3c(N)ncnc32)cc1	-	-	-	-	-	-
Cc1cc(C(=O)CN2CCCCC2)c(C)n1-c1ccc(F)cc1	-	-	-	-	-	-
NS(=O)(=O)c1ccc(CCNC(=O)c2ccc([N+](=O)[O-])s2)cc1	-	20µM	-	?	-	-
CCn1c2c(c(=O)n3ncc(C(=O)Nc4ccc(F)cc4Cl)c13)CN(Cc1ccc(OC)cc1)CC2	.	-	.	?	-	-
O=C(O)CCc1nnc2cnc3ccccc3n12	.	-	.	-	-	-
O=C(NCCc1ccc(Cl)cc1)c1ccc2c(c1)N(Cc1ccc(Cl)cc1)C(=O)CS2	.	-	.	?	?	?
COc1ccc(S(=O)(=O)Nc2cccc(-c3ccc(N4CCCCCC4)nn3)c2)cc1	.	-	.	-	-	?
CC1=CC(C)(C)NC(=S)N1c1cccc2ccccc12	5µM	-	?	-	-	-
CCCCCCCCCCOC(=O)Cn1c(COc2ccccc2C)[n+](C)c2ccccc21	15.8µM	-	?	?	22.4µM	?
CCCOc1ccc(-c2c(C(=O)N/N=C/c3cccs3)nnn2-c2nonc2N)cc1	3.16µM	-	2.24µM	?	-	-
COc1cccc(/C=N/NC(=O)CNC(=O)COc2cccc(C)c2)c1O	2.2µM	-	0.28µM	?	.	?
Cc1ccc(/C(C#N)=C\c2ccc(N3CCOCC3)o2)cc1	-[0.365 µM]	-	1.78µM	?	-	-
O=C(Nc1ccc(OCC(F)(F)C(F)F)c(C(F)(F)F)c1)c1ccccc1O	-[0.365 µM]	-	7.94µM	?	?	?
COc1ccc(Oc2ncc3ncc(=O)n(C[C@H]4CCCO4)c3n2)cc1	-	.	-	.	.	.
Cn1c2ccccc2c2cnn(CC(=O)NCCCN3CCCCC3)c(=O)c21	.	-	.	-	-	-
SMILES	VP16 counter	HepG2 viability	RORg inh	TGFb SMAD3 inh	ATXN2 expr inh	ATXN viability
COc1ccc(NC(=O)CSc2nnc(CN3CCOCC3)n2C)cc1Cl	.	-	.	-	-	-
Cc1nnc(NC(=O)C2CCCN2C(=O)Nc2ccccc2)s1 (stereo not drawn)	-	-	-	-	-	-
CC(CCc1ccccc1)NC(=O)COC(=O)c1ccc(S(C)(=O)=O)c([N+](=O)[O-])c1 (stereo not drawn)	?	-	10µM	?	?	?
O=C(Nc1cc(Oc2ccc(Cl)cc2)cc([N+](=O)[O-])c1)c1ccco1	7.9µM	-	?	?	-	?
CCCCOc1ccc(-c2cc(C(=O)NNC(=S)NCC)c3ccccc3n2)cc1	2.51µM	8.91µM	5.01µM	?	?	?
COc1ccc(-c2cc(C(F)(F)F)nc(-n3ccnc3C)n2)cc1	?	-	11.2µM	-	-	-
CN(c1ccc(C(=O)Nc2ccc(Cl)cn2)cc1)S(=O)(=O)c1ccccc1	?	-	-	-	-	?
CS(=O)(=O)c1ccc(S(=O)CC(=O)Oc2ccc(Cl)cc2)c([N+](=O)[O-])c1 (stereo not drawn)	-	17.8µM	3.98µM	?	?	?
Cc1cccc(-n2ncc3c(N4CCCC(C)C4)ncnc32)c1 (stereo not drawn)	.	-	.	-	-	-
COc1ccc(-c2csc3ncnc(Nc4ccc(OC)cc4OC)c23)cc1	.	-	.	-	-	-
COc1ccccc1CNS(=O)(=O)c1ccc(-c2cnc(C3CC3)o2)cc1	?	-	?	11µM	-	?
COc1ccc(OC)c(CN2C(=O)c3ccccc3C2c2nnnn2-c2c(C)cccc2C)c1 (stereo not drawn)	.	.	.	.	-	-
O=[N+]([O-])c1cccc(C=NNc2ccc3ccccc3n2)c1O	.	-	.	?	?	?
Oc1ccc(Cl)cc1-c1cc(-c2ccccc2)n[nH]1	4.5µM	-	1.4µM	?	-	-
Cc1nc2ccccc2cc1C(=O)N/N=C/c1ccco1	?	-	?	-	-	-
Oc1ccccc1-c1cc(-c2ccccc2)n[nH]1	.	-	.	?	-	-
O=C(N/N=C\c1ccccn1)C1COc2cc3ccccc3cc2O1 (stereo not drawn)	?	-	4.5µM	-	-	-
NC(=O)C1CCN(C(=O)COc2ccc3ccccc3c2Br)CC1	?	-	1.8µM	-	-	-
O=C(NCc1ccco1)c1cc2ccc(O)cc2oc1=O	10µM	-	10µM	-	-	.
CN1/C(=C\C=C2/SC(=S)NC2=O)C(C)(C)c2ccccc21	?	-	?	-	.	28µM
O=C(Nc1nc(N2C(=O)c3ccccc3C2=O)n(-c2ccccc2)n1)c1ccc(Cl)cc1	?	-	14µM	-	-	-
CN1C(=O)/C(=C/c2cn(CC(=O)NCc3ccco3)c3ccccc23)NC1=S	-	.	-	.	.	.
COc1ccccc1NC(=O)CSc1nnnn1-c1ccc2c(c1)OCO2	.	11.2µM	-[0.365 µM]	-	-	-
CCC(C)(C)NC(=S)Nc1ccc(-c2nc3ccc(C)cc3s2)cc1	-	-	-	?	-	?
CSc1nc2oc3c(c2c2nncn12)CC(C)(C)SC3	12.6µM	-	-	-	-	-
COc1ccc(CCNC(=O)c2cc(C3CC3)nc3c2cnn3C(C)C)cc1	.	-	.	-	-	-
COc1ccc(NC(=S)Nc2ncccc2C)cc1OC	?	-	6.3µM	-	-	-

Bioassay records as filed in PubChem BioAssay.
